HepG2 viability: HepG2 cytotoxicity, counter-screen for TGF-b inhibitors | HepG2 CAGA-GFP viability, ATP luminescence, 18 h | Potency, µM (highest dose often 46.1 µM), inactives show top-dose activity change, negative = cytotoxicity, usual class: cytotoxic | hit rate 0.76% among 410,000 | AID 588856; note: potency is the fitted concentration of half-maximal effect
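HepG2 CAGA-GFP cells (1000/well, DMEM with 1% FBS) received compound, then TGF-beta at 500 pg/mL final, and were incubated 18 hours at 37 degrees C. Viability was read by CellTiter-Glo luminescence. Media-only wells were set as complete cell-killing and DMSO as no toxicity.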
DT40 TDP1 CPT: DT40-hTDP1 cell growth loss with CPT. AID 686979. chicken DT40 Tdp1-/-;hTDP1 cells + 20 nM CPT, ATP luminescence, 48 h. Potency, µM (doses to about 46.2 µM), without a hit: at the top dose activity change, negative = growth inhibition, most hits filed as inhibitors. hit rate 12% among 420,000; note: potency is the fitted concentration of half-maximal effect; % is set by controls: 0 for no effect and ±100 for the full control effect; nearly all actives have a fitted effect of over 55% in size
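Chicken DT40 Tdp1-/- cells stably complemented with human TDP1 were seeded at 400 cells/well in medium containing 20 nM camptothecin, exposed to pin-transferred compounds, and grown at 37 °C for at least 48 hr. Viability was read as ATP luminescence.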
TGFb SMAD3 inh: blocks TGF-b signaling; HepG2 CAGA-GFP TGF-b/SMAD3 reporter, GFP fluorescence, 18 h; TGF-beta stimulated, 500 pg/mL final; Potency, µM (doses to about 46.1 µM), inactives show at the top dose activity, negative = inhibition, actives largely listed as inhibitors; hit rate 1.2% among 410,000; note: potency is the fitted concentration of half-maximal effect; % is set by controls: 0 for no effect and ±100 for the full control effect; nearly all actives have a fitted effect of over 65% in size
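Inhibition was scored as loss of TGF-beta-induced (500 pg/mL final, 18 hours, 37 degrees C) GFP in HEPG2 cells carrying a CAGA-GFP reporter, in DMEM with 1% FBS. Well GFP was summed per cell; Activity was normalised to unstimulated and stimulated DMSO wells, then concentration-response fitting.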
TDP1 block: blocks human tyrosyl-DNA phosphodiesterase 1; Q9NUW8; recombinant TDP1, AlphaScreen DNA substrate cleavage; Potency, µM (series often up to 130 µM), inactives show at the top dose activity change, negative = inhibition, most hits filed as inhibitors; hit rate 0.28% among 350,000; AID 485290; note: potency is the fitted concentration of half-maximal effect; % is set by controls: 0 for no effect and ±100 for the full control effect; nearly all actives have a fitted effect of over 40% in size
Target sequence (Q9NUW8 whole entry, looked up): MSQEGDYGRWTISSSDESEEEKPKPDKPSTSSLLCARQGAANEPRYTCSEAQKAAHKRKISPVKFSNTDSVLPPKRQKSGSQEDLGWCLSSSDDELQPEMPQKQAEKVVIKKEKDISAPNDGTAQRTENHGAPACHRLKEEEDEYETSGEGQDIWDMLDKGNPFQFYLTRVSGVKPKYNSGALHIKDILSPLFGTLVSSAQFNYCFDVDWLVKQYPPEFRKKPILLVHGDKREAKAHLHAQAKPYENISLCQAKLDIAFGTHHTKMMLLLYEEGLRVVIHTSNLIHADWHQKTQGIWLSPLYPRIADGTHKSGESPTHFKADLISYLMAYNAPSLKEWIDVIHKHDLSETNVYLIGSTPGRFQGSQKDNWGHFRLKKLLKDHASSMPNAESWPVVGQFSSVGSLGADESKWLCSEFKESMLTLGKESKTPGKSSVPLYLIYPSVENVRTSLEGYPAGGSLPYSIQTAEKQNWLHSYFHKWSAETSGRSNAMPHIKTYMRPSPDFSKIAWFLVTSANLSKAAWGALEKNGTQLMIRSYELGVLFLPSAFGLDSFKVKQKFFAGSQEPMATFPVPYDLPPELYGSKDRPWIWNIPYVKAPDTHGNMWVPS
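Signal: AlphaScreen proximity between streptavidin donor and anti-FITC acceptor beads on intact substrate. Reaction: Tdp1 1 nM, substrate 15 nM final, 5 min RT after 15 min compound preincubation.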
DT40 TDP1 no CPT: qHTS for Inhibitors of human tyrosyl-DNA phosphodiesterase 1 (TDP1): qHTS in cells in absence of CPT. Potency, µM (doses to about 46.2 µM), for the others: at the highest dose activity change, negative = growth inhibition, actives largely listed as inhibitors. DT40 Tdp1-/- hTDP1 cells, no CPT, ATP luminescence, 48 h. hit rate 15% among 420,000; note: potency is the fitted concentration of half-maximal effect; % is set by controls: 0 for no effect and ±100 for the full control effect; nearly all actives have a fitted effect of over 55% in size
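Readout: luminescence from CellTiter-Glo after 30 min in the dark at RT. Cells: DT40 Tdp1-/- with stable hTDP1, 400/well. Exposure: compounds alone, ≥48 hr, 37 °C.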
IL1B secr inh: inflammasome signaling inhibition, IL-1 beta readout. THP-1 LPS/ATP IL-1B secretion, AlphaLISA, 16 h; hits give low values. activity change, % at 57.5 µM. hit rate 4.7% among 360,000. AID 743279; in the data active = activity change below about -50%; inconclusive = mostly about -30% to -49%; note: % is set by controls: 0 for no effect and ±100 for the full control effect
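THP-1 cells pretreated 1 hr with compounds (up to 57.5 uM final), then stimulated with LPS (250 ng/mL final) plus ATP (1.25 mM final); secreted IL-1B measured by AlphaLISA after 16 hr, decreased signal indicating inhibition.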
Active calls of the source: *; ? = inconclusive; nt = not tested or not shown; [ ] = remark or other dose. Hits are enriched below; roughly 19% of the tested compounds scored in any of these assays. Unless noted, calls come from the whole dose curve; as a rule, active = well fitted curve in the direction sought with a large enough effect; inconclusive = small, poorly fitted or top-dose-only effect, or another doubt; inactive = no such curve, though single readings can be large; an effect the other way counts as inactive or inconclusive.

SMILES	HepG2 viability	DT40 TDP1 CPT	TGFb SMAD3 inh	TDP1 block	DT40 TDP1 no CPT	IL1B secr inh
Cc1ccc(Nc2c(-c3ccccc3O)nc3cc(C)ccn23)cc1	-37%	?	?	10%	?	nt
COc1cc(OC)c(NC(=O)N2CCCn3nc(C)cc32)cc1Cl	3%	2%	10%	3%	-29%	nt
CCC(CC)c1nnc(NC(=O)CN2C(=O)NC3(CCCC3)C2=O)s1	1%	-4%	5%	4%	-1%	0
Cc1c(Nc2nc(-c3ccc(Cl)cc3)cs2)c(=O)n(-c2ccccc2)n1C	-17%	?	0%	-1%	10µM*	?
CCOc1ccc(OCC)c(NC(=O)CCCN2C(=S)NC(C)(C)CC2C)c1 (centres undefined)	-28%	16µM*	-24%	11%	16µM*	-10
Cc1sc(NC(=O)C2CCCCC2C(=O)O)c(C(N)=O)c1-c1ccccc1 (centres undefined)	16%	-18%	3%	3%	-22%	6
CCC(Sc1nc2c(sc3ccccc32)c(=O)n1CCc1ccc(OC)c(OC)c1)C(=O)N(CC)CC (centres undefined)	-29%	6.5µM*	?	4%	5.8µM*	nt
Cc1noc(NS(=O)(=O)c2ccc(NC(=O)c3cccc(S(=O)(=O)N(C)c4ccccc4)c3)cc2)c1C	-17%	3%	-32%	nt	11%	17
COc1ccccc1Nc1nc2c(s1)CCC2	-2%	15µM*	10%	-1%	?	-11
CNc1c(Br)cc(C=O)cc1Br	2%	?	12%	nt	-29%	nt
Cc1ccc(C2Nc3ccccc3C(=O)N2Cc2ccco2)cc1 (centres undefined)	-12%	18µM*	?	0%	?	-12
O=C(O)c1cccc(-c2csc(C(O)c3ccccc3)n2)c1 (centres undefined)	0%	-3%	-9%	nt	1%	11
O=C(O)c1ccc(NS(=O)(=O)c2cccc(S(=O)(=O)c3ccc(Cl)c(Cl)c3)c2)cc1	5%	-4%	-5%	-3%	7%	-4
CN(Cc1ccccc1)C(=O)CSc1nc(-c2ccc(F)cc2)cc(C(F)(F)F)n1	-54%	21µM*	-10%	-5%	15µM*	nt
COCCN(C(=O)COC(=O)CSc1ccc(Cl)cc1)c1c(N)n(CC(C)C)c(=O)[nH]c1=O	-2%	-9%	-7%	2%	1%	9
COC(=O)N1c2ccccc2C23[C@@H]4CN5CCC[C@]6(CCC12C(O)(C6)C4=O)[C@H]53	nt	-15%[9.04 µM]	nt	9%	-15%[9.04 µM]	nt
COc1cc(NC(=O)CN2CCN(CC(=O)Nc3ccccc3OC)CC2)cc(OC)c1	-1%	16µM*	-9%	nt	?	-10
CC(=O)Nc1ccc(NC(=O)c2c(C)nn(-c3ccccc3)c2Cl)cc1C	-4%	-3%	-3%	0%	-10%	-6
Cc1onc(-c2ccccc2)c1C(=O)NC1CCC(C)CC1 (centres undefined)	0%	13µM*	-4%	0%	?	34
O=C(NCc1ccccc1)C(=O)Nc1c2c(nn1-c1ccc(F)cc1)CSC2	-2%	?	16%	8%	16µM*	nt
COc1ccc(C2CC(c3cccs3)=NN2C(=O)CCl)cc1OC (centres undefined)	7.1µM*	2.6µM*	10µM*	7%	3.3µM*	-103*
Cc1c(C(=O)NCc2ccc(F)cc2)sc2ncnc(NCC3CCCO3)c12 (centres undefined)	nt	-13%[9.04 µM]	nt	nt	-14%	nt

Screening data deposited in PubChem BioAssay by National Center for Advancing Translational Sciences (NCATS).
